This passage reports growth results from PubChem BioAssay (NCI).

What all share (assay): NCI-60 one-dose screen, 48 h (100 = growth as untreated, 0 = no growth, -100 = all killed)
The test system of one test is K-562 leukemia. To be noted: 10 µM unless noted.
The next test relates to MALME-3M melanoma. The conditions noted are these: 10 µM unless noted.
For a further test, the system named is MDA-MB-231 breast. The conditions noted are these: 10 µM unless noted.
The test system of the next test is RXF 393 renal. The conditions noted are these: 10 µM unless noted.
Another test concerns SF-268 CNS. To be noted: 10 µM unless noted.
The subject of the next test is SF-295 CNS. To be noted: 10 µM unless noted.
The subject of another test is SF-539 CNS. To be noted: 10 µM unless noted.
For another test, the system named is UACC-257 melanoma. The conditions noted are these: 10 µM unless noted.
A further test concerns M14 melanoma. To be noted: 10 µM unless noted.
For the next test, the system named is HCT-15 colon. The conditions noted are these: 10 µM unless noted.
In another test the test system is HT29 colon. The conditions noted are these: 10 µM unless noted.
The next test concerns SNB-75 CNS. The conditions noted are these: 10 µM unless noted.
A further test deals with SNB-19 CNS. The conditions noted are these: 10 µM unless noted.
For the next test, the system named is U251 CNS. The conditions noted are these: 10 µM unless noted.
A further test relates to PC-3 prostate. To be noted: 10 µM unless noted.
For a further test, the system named is SK-MEL-5 melanoma. The conditions noted are these: 10 µM unless noted.
Another test relates to UACC-62 melanoma. To be noted: 10 µM unless noted.
For another test, the system named is LOX IMVI melanoma. To be noted: 10 µM unless noted.
A further test relates to SK-MEL-28 melanoma. To be noted: 10 µM.
For a further test, the system named is SK-MEL-2 melanoma. To be noted: 10 µM unless noted.

This is part of a sample that, as a whole, favours compounds with a hit. Of some 83,000 tested, about 20% had one in any assay.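 Method: cells in 96-well plates; compound added at one concentration; 48 h incubation; percent growth measured; values under 10 scored active.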 Unmarked numbers belong to inactive results. Calls of active or inactive are those of the source.

In the case of `COc1ccc(Nc2cc(C)nc(NCc3ccccc3)n2)cc1`, the growth with K-562 leukemia was 5.22% (active); in the test with MALME-3M melanoma it was 13.6%; with MDA-MB-231 breast it was -18.1% (active); in the test on RXF 393 renal, -16.2% (active); in the test with SF-268 CNS, 47.8%; with SF-295 CNS, -30.7% (active). For the same compound, the growth with SF-539 CNS was 47.5%; in the test with UACC-257 melanoma, 46.8%; with M14 melanoma, 8.52% (active); in the test with HCT-15 colon, 26.1%; with HT29 colon, 11%; with SNB-75 CNS it was 49%. The growth was 57.1% in the test on SNB-19 CNS; 15.8% in the test on U251 CNS; 28.1% in the test with PC-3 prostate; 61.9% in the test with SK-MEL-5 melanoma; 69.3% with UACC-62 melanoma; -57.5% (active) with LOX IMVI melanoma. The growth in the test on SK-MEL-28 melanoma is 63.9%; with SK-MEL-2 melanoma, 31.1%.

Take `S=C1CCCC(=S)N1`: the growth in the test on K-562 leukemia was 104%; in the test with MALME-3M melanoma, 106%; in the test with MDA-MB-231 breast, 113%; with RXF 393 renal, 104%; in the test with SF-268 CNS, 99.1%; with SF-295 CNS it was 104%. Moreover, the growth was 100% in the test with SF-539 CNS; 94.6% in the test with UACC-257 melanoma; 105% in the test on M14 melanoma; 101% with HCT-15 colon; 103% in the test with HT29 colon; 99% in the test with SNB-75 CNS. Further, the growth was 103% in the test with SNB-19 CNS; 101% in the test on U251 CNS; 103% in the test on PC-3 prostate; 107% with SK-MEL-5 melanoma; 96% in the test with UACC-62 melanoma; 96.8% with LOX IMVI melanoma. The growth with SK-MEL-28 melanoma is 106%; in the test on SK-MEL-2 melanoma it was 102%.

For `O=C(/C=C/c1ccc(C(F)(F)F)cc1)c1ccc(Nc2nc(NCCO)nc(N3CCOCC3)n2)cc1`, the growth in the test with K-562 leukemia is 5.46% (active); in the test on MALME-3M melanoma it was 97%; with MDA-MB-231 breast, 46.7%; with RXF 393 renal it was 73.9%; with SF-268 CNS, 36%; in the test on SF-295 CNS, 81.4%. Besides, the growth in the test on SF-539 CNS is 50.6%; in the test on UACC-257 melanoma, 98.9%; in the test with M14 melanoma, 37.5%; in the test on HCT-15 colon it was 7.59% (active); in the test on HT29 colon, 7.26% (active); with SNB-75 CNS, 40.1%. Moreover, the growth in the test on SNB-19 CNS was 39.5%; with U251 CNS, -51.3% (active); in the test on PC-3 prostate it was 25.3%; in the test with SK-MEL-5 melanoma, 46.3%; in the test with UACC-62 melanoma, 56%; in the test with LOX IMVI melanoma, 3.82% (active). In addition, the results for the growth in the test on SK-MEL-28 melanoma and in the test on SK-MEL-2 melanoma were 94.1% and 109%, respectively.

For `COc1cccc2cc(N(C)c3nc(C)nc4ccsc34)ccc12`, the growth with K-562 leukemia is 5.29% (active); with MALME-3M melanoma, 52.5%; in the test with MDA-MB-231 breast, 28.9%; in the test with RXF 393 renal it was 40%; in the test with SF-268 CNS, 21.7%; in the test with SF-295 CNS it was 3.17% (active). In addition, the growth was -15.5% (active) in the test with SF-539 CNS; 37.7% in the test on UACC-257 melanoma; 9.85% (active) in the test with M14 melanoma; 0.625% (active) with HCT-15 colon; -10.3% (active) in the test with HT29 colon; 36% in the test on SNB-75 CNS. Moreover, the growth is 24.1% in the test with SNB-19 CNS; 11.7% in the test with U251 CNS; 12.7% with PC-3 prostate; -63% (active) with SK-MEL-5 melanoma; 43.4% with UACC-62 melanoma; 16.3% in the test on LOX IMVI melanoma. The values for the growth in the test with SK-MEL-28 melanoma and in the test on SK-MEL-2 melanoma were 58.9% and 13.1%, respectively.

With `O=S(=O)(Nc1ncccn1)c1ccc(NC2Nc3nc4ccccc4nc3S2)cc1` (stereo not given), the growth in the test with K-562 leukemia is 98.2%; in the test on MALME-3M melanoma, 96.1%; in the test on MDA-MB-231 breast, 99.3%; in the test on RXF 393 renal, 109%; with SF-268 CNS, 97.9%; with SF-295 CNS, 99.5%. Besides, the growth in the test with SF-539 CNS was 95.5%; in the test on UACC-257 melanoma it was 94%; in the test with M14 melanoma, 95.5%; in the test with HCT-15 colon, 96.9%; in the test with HT29 colon it was 106%; with SNB-75 CNS, 84.9%. The growth with SNB-19 CNS was 99.3%; with U251 CNS it was 103%; with PC-3 prostate, 101%; in the test on SK-MEL-5 melanoma, 98.7%; in the test on UACC-62 melanoma, 93.7%; in the test on LOX IMVI melanoma, 94.2%. Also, the growth was 98.7% with SK-MEL-28 melanoma and 106% with SK-MEL-2 melanoma.

Take `O=C(Nc1ccc(C23CC4CC(CC(c5ccccc5)(C4)C2)C3)cc1)c1cccs1`: the growth in the test on K-562 leukemia is 26.5%; in the test on MALME-3M melanoma, 84.5%; with MDA-MB-231 breast it was 87.5%; in the test on RXF 393 renal, 77.5%; in the test on SF-268 CNS, 103%; with SF-295 CNS, 105%. Besides, the growth in the test on SF-539 CNS was 92%; with UACC-257 melanoma, 75.4%; in the test on M14 melanoma, 71.1%; in the test on HCT-15 colon it was 60.2%; in the test with HT29 colon it was 53.8%; in the test with SNB-75 CNS, 98.6%. In addition, the growth in the test on SNB-19 CNS was 91.9%; in the test on U251 CNS, 69.8%; in the test on PC-3 prostate it was 60%; in the test on SK-MEL-5 melanoma it was 56.1%; in the test on UACC-62 melanoma, 63.8%; with LOX IMVI melanoma, 76.5%. In addition, the growth with SK-MEL-28 melanoma was 79.5%; in the test on SK-MEL-2 melanoma it was 75.6%.

As to `CC(=O)c1ccc(Cc2ccc(C(C)=O)s2)s1`, the growth is 94.1% in the test on K-562 leukemia; 106% with MALME-3M melanoma; 99.8% with MDA-MB-231 breast; 104% in the test on RXF 393 renal; 101% in the test with SF-268 CNS; 114% in the test with SF-295 CNS. The growth was 94.1% in the test with SF-539 CNS; 111% in the test with UACC-257 melanoma; 107% in the test with M14 melanoma; 99% in the test with HCT-15 colon; 103% with HT29 colon; 96.9% in the test with SNB-75 CNS. Moreover, the growth was 98.8% in the test on SNB-19 CNS; 98% in the test with U251 CNS; 93.8% in the test on PC-3 prostate; 100% with SK-MEL-5 melanoma; 96.4% with UACC-62 melanoma; 93.7% with LOX IMVI melanoma. Besides, the growth in the test on SK-MEL-28 melanoma is 112%; in the test with SK-MEL-2 melanoma, 98.9%.

With `COc1cccc(/C(C#N)=C/c2nc3c(N4CCOCC4)nc(Cl)nc3n2C)c1`, the growth with K-562 leukemia was 0.802% (active); in the test with MALME-3M melanoma it was -45.2% (active); in the test on MDA-MB-231 breast, -68.9% (active); in the test with RXF 393 renal, -84.9% (active); in the test with SF-268 CNS, -24.4% (active); in the test on SF-295 CNS, 85.7%. Besides, the growth with SF-539 CNS is -20.2% (active); in the test with UACC-257 melanoma it was -57.6% (active); in the test with M14 melanoma it was -54.3% (active); in the test with HCT-15 colon it was -46.4% (active); with HT29 colon it was -49.8% (active); with SNB-75 CNS it was -17.2% (active). Besides, the growth is 55.6% in the test on SNB-19 CNS; -15.1% (active) in the test on U251 CNS; -27.4% (active) in the test with PC-3 prostate; 4.5% (active) in the test on SK-MEL-5 melanoma; -62.3% (active) in the test with UACC-62 melanoma; -88.2% (active) in the test with LOX IMVI melanoma. The values for the growth with SK-MEL-28 melanoma and in the test with SK-MEL-2 melanoma were -77.5% (active) and -29.7% (active), respectively.
